ALR inh: inhibitors of human ALR sulfhydryl oxidase, primary screen, biochemical, H2O2 detection, HRP-luminol luminescence, single point; purified ALR, DTT oxidation; actives 3.8% (n = 290,000); FAD-linked sulfhydryl oxidase ALR (Homo sapiens), P55789; inhibition, % (concentration not given with the values);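 active = mean replicate inhibition above about 79%, with every replicate also reaching it, limit read from the data; inconclusive = only one of the two criteria met; inactive = mean below limit and not every replicate reaching it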
Target sequence (P55789 whole entry, looked up): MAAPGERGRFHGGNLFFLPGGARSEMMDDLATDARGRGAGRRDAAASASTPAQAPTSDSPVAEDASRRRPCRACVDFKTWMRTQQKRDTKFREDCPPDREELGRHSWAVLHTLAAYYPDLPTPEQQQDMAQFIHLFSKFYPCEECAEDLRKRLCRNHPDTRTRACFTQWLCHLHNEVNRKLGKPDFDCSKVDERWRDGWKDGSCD
Efflux pump inh: inhibitors of Candida efflux pumps in yeast, primary screen, S. cerevisiae, Nile Red, multiplex; S. cerevisiae Candida pump triplex; inhibition, % at 10 µM; actives 0.44% (n = 330,000); AID 485275, 2010;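 active = plate passing quality check with inhibition over a set limit, or well fluorescence over plate mean plus 4 SD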;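 also: Nile Red retained in pooled yeast measured as flow cytometry median fluorescence; higher means more Nile Red kept so more efflux inhibition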
HDAC3 inhib: HDAC3 deacetylase inhibitors, primary screen, biochemical, fluorescence, cell-free homogeneous | Histone deacetylase 3 (Homo sapiens), O15379 | recombinant HDAC3, fluorogenic peptide/trypsin coupled | actives 0.15% (n = 320,000) | inhibition, % at 8.3 µM; in the data active = inhibition above about 26%, passing the limit was not always enough; inconclusive = no clear call, values can overlap the other calls
GRK2 aptamer HTS: compounds blocking aptamer binding on GRK2 – biochemical, human GRK2, bead flow cytometry, HTS, primary screen | FAM-aptamer displacement from GRK2 | inhibition of aptamer binding, % at 10 µM | actives 0.59% (n = 330,000) | AID 488847, 2010;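 active = inhibition of aptamer binding above 40%, roughly 3 SD of noise, on plates passing a quality check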;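 also: median bead fluorescence of bound FAM aptamer so fluorescent compounds give negative values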
Rce1 inhib: yeast Rce1p protease inhibitors, primary screen, biochemical, fluorescence, cell-free homogeneous. calls only. actives 0.27% (n = 290,000). AID 2563, 2010. yeast membranes, quenched prenylated peptide cleavage fluorescence;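 active = fall in fluorescence gain of 50% or more versus controls, with final raw signal at or below 3038400; inconclusive = same 50% fall but final raw signal above 3038400; inactive = fall in fluorescence gain under 50%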
Target sequence (Q03530 whole entry, looked up): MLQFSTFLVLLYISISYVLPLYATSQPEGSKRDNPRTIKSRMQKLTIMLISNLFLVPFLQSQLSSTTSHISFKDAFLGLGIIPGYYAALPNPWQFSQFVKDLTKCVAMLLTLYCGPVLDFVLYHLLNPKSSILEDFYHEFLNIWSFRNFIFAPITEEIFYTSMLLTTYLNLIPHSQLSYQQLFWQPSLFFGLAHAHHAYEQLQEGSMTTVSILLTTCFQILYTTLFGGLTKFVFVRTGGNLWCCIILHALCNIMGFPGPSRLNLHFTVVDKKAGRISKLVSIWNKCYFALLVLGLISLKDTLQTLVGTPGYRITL
Rtt109 HAT inh: inhibitors of C. albicans Rtt109/Vps75 HAT, primary screen, biochemical, ThioGlo CoA-SH fluorescence, plate reader | Histone acetyltransferase RTT109 (Candida albicans (strain SC5314 / ATCC MYA-2876)), … | purified Rtt109/Vps75, 4 h | inhibition, % at 34.9 µM | actives 0.16% (n = 330,000) | AID 540336, 2011;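 active = inhibition of at least 50% in every replicate; inconclusive = best replicate reaches 50% inhibition but some replicates fall short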
Of the large screens only hits and unclear results are named; the others gave an inactive call. Sampled rows, rich in hits. Any-hit rate of the full collection: about 4.5%.

Nc1cccc(-c2nc3ccccc3s2)c1	ALR inh 98.6
CCOc1ccc(C(Nc2ccc(C)cc2)P2(=O)OCCC(C)O2)cc1 (stereo not drawn)	ALR inh 98.5
CC(C)(C)c1ccc(Oc2ccc(N)cn2)cc1	ALR inh 98.1 (no result: Rtt109 HAT inh)
Nc1c(C=C2C=CC(=O)C=C2)c(=O)nc2sc(CC(=O)N3CCCCC3)nn12	none (no result: ALR inh)
CCOc1ccccc1N1CCN(C(=O)c2ccncc2)CC1	Rtt109 HAT inh 51
CCN(CC)CCn1c2c(c(SCC(=O)Nc3cccc4ccccc34)nc1=O)CCCC2	ALR inh 95.8
CCCOc1ccc(NC(=O)CC2C(=O)Nc3ccccc3N2CC(=O)N2CCCC2)cc1 (stereo not drawn)	none (no result: Rce1 inhib, Rtt109 HAT inh)
CC1(C)Nc2ccccc2N(Cc2ccc([N+](=O)[O-])cc2)C1=O	ALR inh 95.8
CC[C@@H](C)[C@H](NC(=O)Cc1c(C)c2c(cc(C)c3c(C)coc32)oc1=O)C(=O)O	none
Cc1ccc(-c2nc(CS(=O)CC(=O)NC3CCCCC3)c(C)o2)cc1 (stereo not drawn)	ALR inh 99
COc1ccc(C(=O)N2CCCC(N3CCN(c4ccccc4F)CC3)C2)c(OC)n1 (stereo not drawn)	none
CC(=O)Nc1ccc2c(c1)C(C)(C)C(C)N2C (stereo not drawn)	ALR inh 98.9 (no result: Rtt109 HAT inh)
COc1ccc(-c2c(C)oc3c(CN4CCN(C)CC4)c(O)ccc3c2=O)cc1	Rce1 inhib active
CCCc1ccc2oc(C(=O)N3CCC(C(N)=O)(N4CCCCC4)CC3)c(C)c2c1	HDAC3 inhib inconclusive
COc1ccc(CNC(=O)COC(=O)c2ccc(F)c(S(=O)(=O)N3CCOCC3)c2)cc1	none (no result: Rce1 inhib)
O=C(N/N=C(/CC(=O)c1cccs1)C(F)(F)F)c1ccc(O)cc1	ALR inh 80.3
CCOC(=O)c1c(NC(=O)CSc2n[nH]c(-c3ccco3)n2)sc(C)c1C	none
O=C1CCCC/C1=C\Nc1ccc(C(=O)O)c(O)c1	none
O=C(CSc1n[nH]c(-c2ccco2)n1)Nc1sc2c(c1C(=O)Nc1ccccc1)CCCC2	ALR inh 97.9
COc1ccccc1N1CCN(Cc2cc(=O)n3ccsc3n2)CC1	ALR inh 90.0
CC1(C)CNC(=O)c2sc(NC(=O)c3ccccc3Cl)nc2C1	none
O=C(COC(=O)c1ccc(S(=O)(=O)N2CCCCC2)cc1)NCc1ccc(F)cc1	none (no result: ALR inh, Efflux pump inh, HDAC3 inhib, GRK2 aptamer HTS, Rce1 inhib)
CCOc1cc(/C=C2/C(=N)N3C(=NC2=O)SN=C3S(C)(=O)=O)ccc1OS(=O)(=O)c1ccccc1	ALR inh 94.8
CC(C)(C)c1ccc(C(=O)COC(=O)CN2C(=O)NC3(CCCC3)C2=O)cc1	none (no result: HDAC3 inhib)
COc1cc(-c2nc3cnccn3c2Nc2ccc(C)cc2)ccc1O	ALR inh 99.5
Oc1ccccc1-c1n[nH]c(=S)n1Cc1ccco1	ALR inh 91
COc1ccc(-c2[nH]c(-c3ccc(C(=O)O)cc3)nc2-c2ccccc2)cc1	ALR inh 98.6, Rce1 inhib inconclusive
O=C(O)CCC(=O)NNC(=O)c1cccc(Cl)c1	none
COc1ccc(N2CCN(C(c3cccs3)C(C)NC(=O)C(=O)N3CCCC3)CC2)cc1 (stereo not drawn)	ALR inh 98
CCN(CC)S(=O)(=O)c1ccc(NC(=O)c2ccc(N3CCCC3=O)cc2)cc1	none (no result: Rce1 inhib)
Cc1cccc(Oc2ccc3c(c2)cc(C(=O)O)n3C)c1	ALR inh 98.0
O=C(/C=C/c1ccc(OC(F)F)cc1)Nc1cccc(S(=O)(=O)N2CCOCC2)c1	none
CCOC(=O)[C@H]1[C@H]2COc3ccc(Br)cc3[C@@H]2N2C(=O)CN(Cc3ccco3)C(=O)[C@@]12C	none (no result: Rce1 inhib)
Cc1ccccc1-c1nc(CS(=O)CC(=O)NC2CC2)c(C)o1 (stereo not drawn)	ALR inh 98.7
COC(=O)C1CN(C(=O)C(C)Oc2ccccc2Cl)c2ccccc2O1 (stereo not drawn)	none (no result: ALR inh)
COc1cc(/C=C2/NC(=O)N(c3cccc(Cl)c3)C2=O)ccc1O	none (no result: Rtt109 HAT inh)
COc1nc(N(C)C)nc(N(C#N)S(=O)(=O)c2ccc(C)cc2)n1	none (no result: Rce1 inhib)
Cc1cccc(C(=O)Nc2sc3c(c2C(=O)O)CCC3)c1	none
O=C(/C=C/c1ccccc1)c1ccc2c(c1)OCO2	ALR inh 97.3 (no result: Rtt109 HAT inh)
CCS(=O)(=O)NC(C)C(c1cccs1)N1CCN(c2ccc(OC)cc2)CC1 (stereo not drawn)	ALR inh 99
O=c1cnnc(SCc2ccc([N+](=O)[O-])cc2)[nH]1	ALR inh 99.5 (no result: Rtt109 HAT inh)
CC1=Nc2ccccc2N=C(NC(=O)c2ccccc2)C1c1ccc(Cl)cc1 (stereo not drawn)	none
COc1ccc(S(=O)(=O)N(CC(=O)N2CCCC2)Cc2ccccc2)cc1	Rce1 inhib active
CCOc1ccccc1CNC(=O)c1cc2oc3ccccc3c2n1C	none
Cn1ncc2c(Nc3ccc(Br)cc3)nc(Nc3ccc(Br)cc3)nc21	none
CC(=O)Nc1ccc(OC(=O)CC2SC(=O)NC2=O)cc1 (stereo not drawn)	none
O=C(Nc1cc(S(=O)(=O)Nc2ccccc2F)ccc1Cl)c1ccc(F)cc1F	none (no result: Rce1 inhib)
CC(Cl)C(=O)NC(=O)NC12CC3CC(CC(C3)C1)C2 (stereo not drawn)	none
Cc1noc(C)c1NC(=O)Nc1ccc2c(c1)CC(=O)N([C@H](C)CO)C[C@@H](C)[C@H](CN(C)CC1CCCCC1)O2	none (no result: Rce1 inhib)
Cc1nc(SCc2cccc(F)c2)[nH]c(=O)c1C#N	ALR inh 84 (no result: Rce1 inhib)
CCCCc1ccc(Nc2nc(CCC)cc(=O)[nH]2)cc1	none
COc1ccccc1CCNC(=O)c1cc(COc2cccc(C(F)(F)F)c2)on1	none
O=C(CC1SC(=O)NC1=O)Oc1ccc(/C=N/NC(=O)c2ccccc2O)cc1 (stereo not drawn)	ALR inh 99.0
Cc1ccccc1-c1nc(CS(=O)CC(=O)NC2CCCC2)c(C)o1 (stereo not drawn)	ALR inh 98.5
O=C(CSc1nnc2c3c4c(sc3ncn12)CCCC4)NCc1ccco1	none
COc1ccc(Cl)cc1N1C(=O)/C(=C\c2sccc2C)N=C1SCC(=O)NC1CC1	ALR inh 81.0 (no result: Rtt109 HAT inh)
COCC(Cc1ccccc1)NC(=O)Cn1cc(C)c(=O)[nH]c1=O (stereo not drawn)	none (no result: ALR inh, Efflux pump inh, HDAC3 inhib, GRK2 aptamer HTS, Rce1 inhib)
O=C(O)c1ccccc1C(=O)Nc1ccc(Oc2ccccc2)cc1	ALR inh 93.6 (no result: Rtt109 HAT inh)
Cc1ccc(N=Nc2c(N)[nH]n3c(=O)cc(C)nc23)cc1	ALR inh 97
CCc1c(C)nc(SCC(=O)Nc2ccc3c(c2)OCCO3)[nH]c1=O	ALR inh 99
CCCc1cc(C(=O)N/N=C/c2cccn2C)cs1	none (no result: Rce1 inhib)
COc1ccc(CCC(=O)OCC(=O)NCc2ccccc2)cc1	none (no result: Rce1 inhib)

From PubChem
